# Bioassay records as filed in PubChem.
# Sampled rows, rich in hits. Any-hit rate of the full collection: about 18%.
# HepG2 viability: HepG2 cytotoxicity, counter-screen for TGF-b inhibitors; Potency, µM (top dose mostly 46.1 µM), usual class: cytotoxic; AID 588856; hit rate 0.76% among 410,000; HepG2 CAGA-GFP viability, ATP luminescence, 18 h
#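 CellTiter-Glo luminescence gave cytotoxicity after 18 hours at 37 degrees C. The cells were HepG2 CAGA-GFP in 1% FBS DMEM, stimulated with 500 pg/mL TGF-beta after compound addition. %Activity was normalised to no-cell wells (complete cell-killing) and DMSO (no toxicity), and curves were fitted and classified.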
# DT40 TDP1 no CPT: qHTS for Inhibitors of human tyrosyl-DNA phosphodiesterase 1 (TDP1): qHTS in cells in absence of CPT; DT40 Tdp1-/- hTDP1 cells, no CPT, ATP luminescence, 48 h; hit rate 15% among 420,000; AID 686978, 2013; Potency, µM (titrated, usually from 46.2 µM), most hits filed as inhibitors; also: nearly all actives have a fitted effect of over 55% in size
#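 Stably hTDP1-transfected Tdp1-null chicken DT40 cells were treated with library compounds minus camptothecin and grown for at least 48 hr at 37 °C, after which cellular ATP was quantified by luminescence.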
# IL1B secr inh: inflammasome signaling inhibition, IL-1 beta readout; THP-1 LPS/ATP IL-1B secretion, AlphaLISA, 16 h; hits give low values; AID 743279; hit rate 4.7% among 360,000; activity change, % at 57.5 µM; in the data active = activity change below about -50%; inconclusive = mostly about -30% to -49%
#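 Secreted IL-1B measured by AlphaLISA bead assay after 16 h compound exposure of THP-1 cells; compounds (final up to 57.5 uM) added 1 h before LPS (250 ng/mL) and ATP (1.25 mM) stimulation; lower signal means less secretion.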
# TGFb SMAD3 inh: blocks TGF-b signaling. HepG2 CAGA-GFP TGF-b/SMAD3 reporter, GFP fluorescence, 18 h; TGF-beta stimulated, 500 pg/mL final. Potency, µM (series often up to 46.1 µM), most hits filed as inhibitors. hit rate 1.2% among 410,000; also: nearly all actives have a fitted effect of over 65% in size
#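 Cell-based qHTS in HEPG2 carrying a CAGA-GFP Smad reporter; compounds added before 500 pg/mL final TGF-beta, 18 h incubation at 37 degrees C, GFP fluorescence quantified per cell by imaging cytometry.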
# DT40 TDP1 CPT: growth inhibition of DT40 Tdp1-/-;hTDP1 cells with camptothecin (screen for TDP1 inhibitors); hit rate 12% among 420,000; chicken DT40 Tdp1-/-;hTDP1 cells + 20 nM CPT, ATP luminescence, 48 h; Potency, µM (doses to about 46.2 µM), actives largely listed as inhibitors; also: nearly all actives have a fitted effect of over 55% in size
#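 Chicken DT40 Tdp1-/- cells complemented with human TDP1, 400 cells/well, exposed to compounds plus 20 nM camptothecin for at least 48 h at 37 C; viability read as ATP content by CellTiter-Glo luminescence.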
# TDP1 block: inhibitors of human tyrosyl-DNA phosphodiesterase TDP1; Q9NUW8; recombinant TDP1, AlphaScreen DNA substrate cleavage; Potency, µM (titrated, usually from 130 µM), actives largely listed as inhibitors; hit rate 0.28% among 350,000; also: nearly all actives have a fitted effect of over 40% in size
# Target sequence (Q9NUW8 whole entry, looked up): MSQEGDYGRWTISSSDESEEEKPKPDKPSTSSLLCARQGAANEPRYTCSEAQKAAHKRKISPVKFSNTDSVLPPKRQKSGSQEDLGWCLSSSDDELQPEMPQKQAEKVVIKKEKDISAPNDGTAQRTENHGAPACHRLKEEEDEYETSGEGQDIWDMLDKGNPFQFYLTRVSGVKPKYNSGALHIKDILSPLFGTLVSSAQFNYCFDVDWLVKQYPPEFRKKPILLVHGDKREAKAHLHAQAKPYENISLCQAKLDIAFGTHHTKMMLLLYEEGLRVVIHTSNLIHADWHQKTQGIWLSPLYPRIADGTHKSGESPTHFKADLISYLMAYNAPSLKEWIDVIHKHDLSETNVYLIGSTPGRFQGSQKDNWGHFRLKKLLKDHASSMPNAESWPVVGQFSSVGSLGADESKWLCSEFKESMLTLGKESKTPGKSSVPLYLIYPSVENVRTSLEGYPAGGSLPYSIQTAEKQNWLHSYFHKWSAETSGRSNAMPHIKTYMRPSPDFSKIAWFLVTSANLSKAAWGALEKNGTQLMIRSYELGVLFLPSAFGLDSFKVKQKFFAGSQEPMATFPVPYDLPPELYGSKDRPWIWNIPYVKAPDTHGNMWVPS
#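 Compounds were preincubated with Tdp1 (1 nM final) for 15 min at room temperature before substrate (15 nM final) started a 5 min reaction; beads (10 ug/ml final) were then added for 10 min before AlphaScreen detection.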
# Numbers stand for hits; i = inactive; ? = inconclusive; nt = not tested or not shown; [ ] = dose if it differs, or a comment. Unless noted, calls follow the shape of the dose curve; as a rule, active = well fitted curve in the direction sought with a large enough effect; inconclusive = small, poorly fitted or top-dose-only effect, or another doubt; inactive = no such curve, though single readings can be large; an effect the other way counts as inactive or inconclusive.
SMILES,HepG2 viability,DT40 TDP1 no CPT,IL1B secr inh,TGFb SMAD3 inh,DT40 TDP1 CPT,TDP1 block
O=C1CN=C(c2ccc(Br)cc2)c2c(sc3c2CCCC3)N1CCN1CCCCC1,i,5.8µM,?,?,10µM,i
C[C@H](CO)N1C[C@H](C)[C@H](CN(C)S(=O)(=O)c2ccccc2)Oc2ccc(NC(=O)NC3CCCCC3)cc2CC1=O,i,?,?,i,?,i
COc1ccc(C2C(C#N)=C(N)Oc3c2c(=O)oc2ccccc32)cc1Cn1cc([N+](=O)[O-])cn1 (stereo unspecified),i,i,i,i,i,i
O=C(Nc1cccc(Cl)c1)OC1CN2CCC1CC2 (stereo unspecified),i,5.2µM,?,?,5.2µM,i
Cc1c(P(=S)(c2ccccc2)c2ccccc2)[n+]2ccccc2n1CCc1ccccc1,i,nt,nt,?,nt,i
O=C(Nc1ccc(Cl)cc1)OC1CN2CCC1CC2 (stereo unspecified),i,i,-52,i,i,i
CN1[C@@H]2CC[C@H]1CC(O[C@@H](c1ccccc1)c1ccc(Cl)cc1)C2 (stereo partly specified),nt,4.2µM,nt,nt,2.7µM,i
CC(=O)OCOCC(=O)OCO[P+](=O)C(OCOC(C)=O)c1cc([N+](=O)[O-])ccc1Oc1ccc(Br)cc1 (stereo unspecified),nt,nt,nt,nt,nt,i
Cc1cc(C(=O)CS(=O)(=O)c2ccccc2)cc(C)c1OC(=O)N(C)C,i,18.4µM,i,i,?,i
CN[C@@H](Cc1c[nH]c2ccccc12)C(=O)O,nt,i,nt,nt,i,i
Brc1ccccc1CNCCc1ccc2c(c1)OCO2,i,?,i,i,?,nt
COC(=O)C1=C(c2ccc(F)cc2OCc2ccccc2)C[C@@H]2CC[C@H]1N2C(=O)NCc1ccccc1,i,?,?,?,?,i
CCCN(CCC)[C@@H]1CCc2c(OC)cccc2[C@@H]1C,nt,15µM,nt,nt,?,i
COP(=S)(OC)Oc1ccc([N+](=O)[O-])cc1,nt,2.91µM,nt,nt,5.8µM,i
O=C(NC(=S)N1CC1)c1ccccc1,i,?,i,i,i,nt
COC(=O)C1=C(c2ccc(-c3ccccc3)c(F)c2)C[C@@H]2CC[C@H]1N2C(=O)NC1CC1,i,9.2µM,?,i,4.1µM,i
O=C1NCN(c2ccccc2)C12CCN(C[C@H]1COc3ccccc3O1)CC2,nt,i,nt,nt,i,i
O=C(Oc1ccccc1)N1CCC2(CC1)CN(Cc1ccncc1)C2,nt,?,nt,nt,i,nt
COc1ccc2c3c([nH]c2c1)C(C)NCC3 (stereo unspecified),i,?,i,i,2.6µM,i
CCCCCn1c(=O)c(C(=O)Nc2ccncc2)c(O)c2ccccc21,nt,nt,nt,nt,nt,i
CNC(C)Cc1ccccc1OC (stereo unspecified),nt,i,nt,nt,i,i
Cc1nc(N2CCN(Cc3ccccc3)CC2)nc2c1C(=O)CC(C)C2 (stereo unspecified),i,16µM,i,?,18µM,i
COc1ccc2nc(NC(=O)CCNS(=O)(=O)c3ccc4c(c3)oc(=O)n4C)sc2c1,i,?,i,i,i,i
Cc1nnc2n1-c1sc(Br)cc1C(c1ccccc1Cl)=NC2,nt,?,nt,nt,i,nt
O=S(=O)(NCC(c1cccnc1)N1CCN(c2ccc(F)cc2)CC1)c1ccccc1 (stereo unspecified),i,21µM,i,i,12µM,nt
SMILES,HepG2 viability,DT40 TDP1 no CPT,IL1B secr inh,TGFb SMAD3 inh,DT40 TDP1 CPT,TDP1 block
COC(=O)C1=C(c2ccc(-c3ccccc3)c(F)c2)C[C@@H]2CC[C@H]1N2C(=O)NC(C)C,i,18µM,i,?,13µM,i
O=C(OCC(=O)c1ccc([N+](=O)[O-])cc1)/C(=C/c1ccc(Cl)cc1)NC(=O)c1ccccc1,i,23.1µM,i,i,16.4µM,i
COC(=O)C1=C(c2ccc3ccccc3c2)C[C@@H]2CC[C@H]1N2C,i,i,i,i,?,i
Oc1ccc(CCNCc2cc3c(cc2Br)OCO3)cc1,i,29µM,?,i,?,nt
C[C@@]12CC[C@H](O)C[C@@H]1CC[C@H]1[C@H]2CC[C@@]2(C)[C@@H](C3=CC(=O)OC3)CC[C@]12O,nt,nt,nt,nt,nt,i[21 µM]
CCCCn1c(=O)c(C(=O)NC(C)c2ccccc2)c(O)c2ccccc21 (stereo unspecified),i,?,i,i,?,nt
Cc1ccc(N2CCN(C(=O)C3CCC(CNS(=O)(=O)c4ccc(Br)s4)CC3)CC2C)cc1 (stereo unspecified),i,4.6µM,nt,i,7.3µM,i[12.3 µM]
CN1[C@@H]2CC(OC(=O)[C@@H](CO)c3ccccc3)C[C@@H]1[C@H]1O[C@H]12 (stereo partly specified),nt,nt,nt,nt,nt,i
CCCCn1c(=O)c(C(=O)Nc2ccccc2F)c(O)c2ccccc21,i,?,i,i,i,nt
ClCCN1CCN(c2ccnc3cc(Cl)ccc23)CC1,i,15µM,-50,i,13µM,nt
COC(=O)C1=C(c2ccccc2OCc2ccccc2)C[C@@H]2CC[C@H]1N2C(=O)NCc1cccc(C(F)(F)F)c1,i,16.4µM,i,i,?,i
Cc1c(NC(=O)Nc2cccc(C(F)(F)F)c2)sc2nc3n(c(=O)c12)CCC(C)CC3 (stereo unspecified),i,18µM,nt,i,13µM,i
Cc1cc(C)c(NC(=O)C2CC3CCC2C3)c(C)c1 (stereo unspecified),i,?,i,i,i,nt
CCOc1ccc(-c2c(C)n(-c3ccc(OCC)cc3)c3[n+]2CCCCC3)cc1,i,0.16µM,-92,1µM,0.21µM,i
COC(=O)C1=C(c2ccc(F)cc2OCc2ccccc2)C[C@@H]2CC[C@H]1N2C(=O)NCc1ccc(C(F)(F)F)cc1,i,?,-52.2,i,23.1µM,i
CCCCC[C@H]1CCCCC[C@@H](O)C[C@@H](O)[C@@H](O)/C=C/C(=O)O1,nt,9.2µM,i,nt,10µM,nt
CCOc1ccc(CN(CCc2ccc3c(c2)OCO3)Cc2ccc(OC)c(Br)c2)cc1,i,?,nt,i,?,nt
COC(=O)C1=C(c2ccc(F)cc2OCc2ccccc2)C[C@@H]2CC[C@H]1N2C(=O)NCc1cccc(F)c1,i,?,i,i,?,i
O=C(Nc1ccccc1Cl)OC1CN2CCC1CC2 (stereo unspecified),i,?,i,i,i,i
CSc1ccc(CN2CCN(c3ccccc3C)CC2)cc1,i,?,i,?,?,nt
